For 10 molecules, z-score and composite z-score results are on record in PubChem BioAssay.

Test [1] can be described thus: resazurin metabolic signal in HepG2 cells – cell-based, resazurin fluorescence, 24 h, PK04 Diversity Set, profiling panel (AID 1172). Note: test concentration not given here. Conditions: HepG2 viability, higher = more signal. A general note: Alamar Blue is a resazurin reagent that responds to reducing activity.
Test [2] can be described thus: budding yeast growth changes without added modifier – OD600, strain BY4716, 24 h, basal condition, primary screen (AID 1173). The settings on record: S. cerevisiae BY4716 growth, OD600, 24 h; higher = more signal, called active from +8 up or from −8 down.
Test [3] can be described thus: viability profiling in MM1S myeloma cells – cell-based, resazurin fluorescence, basal, 24 h, PK04 Diversity Set, profiling panel (AID 1174).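 Note: MM1S multiple myeloma cell line; test concentration not given here.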 The settings on record: higher = more signal, called active from +8 up or from −8 down.
Test [4] deals with Dihydroorotate dehydrogenase (quinone), mitochondrial (Plasmodium falciparum (isolate 3D7)) (UniProt Q08210). Put plainly: inhibition of P. falciparum DHODH – biochemical, C-terminal His tag, absorbance 600 nm, primary screen (AID 1175).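 Note: recombinant parasite enzyme with a five histidine tag at its C terminus; test concentration not given here.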 The settings on record: PfDHODH enzyme, DCIP absorbance 600 nm; higher = more signal, called active from +8 up or from −8 down.
Sequence of Dihydroorotate dehydrogenase (quinone), mitochondrial (Plasmodium falciparum (isolate 3D7)) (Q08210 whole entry, looked up): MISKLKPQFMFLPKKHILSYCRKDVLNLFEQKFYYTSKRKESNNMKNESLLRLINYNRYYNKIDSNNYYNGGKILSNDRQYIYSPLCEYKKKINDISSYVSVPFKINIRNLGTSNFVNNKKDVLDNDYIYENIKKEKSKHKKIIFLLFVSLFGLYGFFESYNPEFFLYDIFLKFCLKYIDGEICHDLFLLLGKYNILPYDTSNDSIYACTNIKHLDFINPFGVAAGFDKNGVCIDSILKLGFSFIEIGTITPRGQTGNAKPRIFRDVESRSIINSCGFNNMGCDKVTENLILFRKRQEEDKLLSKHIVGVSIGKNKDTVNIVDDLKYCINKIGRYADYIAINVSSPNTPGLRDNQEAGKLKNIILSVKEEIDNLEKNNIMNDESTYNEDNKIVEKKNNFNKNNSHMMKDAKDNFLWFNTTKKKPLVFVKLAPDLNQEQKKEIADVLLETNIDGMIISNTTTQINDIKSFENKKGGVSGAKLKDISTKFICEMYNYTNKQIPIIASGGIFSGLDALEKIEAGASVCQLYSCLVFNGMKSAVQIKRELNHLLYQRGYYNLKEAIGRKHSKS
A short description of test [5]: inhibition of PAO1 biofilm formation – strain PAO1, LB-PBS medium, absorbance 600 nm, primary screen (AID 1176). Note: test concentration not given here. Conditions: P. aeruginosa PAO1 growth/biofilm, A600, 12 h; higher = more signal.
Test [6] is described as follows: growth modulation of vineyard yeast isolate – strain RM11-1a, OD600, basal, 24 h, primary screen (AID 1177).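 Note: cultures grown under basal conditions with no added stressor; test concentration not given here.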 Conditions: S. cerevisiae RM11-1a growth, OD600, 24 h; higher = more signal, called active from +8 up or from −8 down.
The nature of test [7]: growth of efflux-deficient E. coli DRC39 – strain DRC39, OD650, 24 h, E. coli filamentation inducers, primary screen (AID 1178).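 Note: growth measured as culture turbidity by optical density at 650 nm; test concentration not given here.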 Conditions: E. coli DRC39 acrAB, higher = more signal, called active from +8 up or from −8 down.
Test [8] can be described thus: growth of efflux-deficient E. coli DRC39 – strain DRC39, OD650, 48 h, E. coli filamentation inducers, primary screen (AID 1179).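 Note: screen aims at cell division blockers that make cells filament.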 Conditions: E. coli DRC39 delta-acrAB growth, higher = more signal, called active from +8 up or from −8 down.
Test [9] can be described thus: viability profiling in RPMI8226 myeloma cells – cell-based, resazurin fluorescence, basal, 24 h, PK04 Diversity Set, profiling panel (AID 1180).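 Note: RPMI8826 multiple myeloma cell line at 5000 cells per well; test concentration not given here.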 The settings on record: higher = more signal.
For test [10], the target named is E3 ubiquitin-protein ligase XIAP (Homo sapiens) (UniProt P98170). The test is described as follows: small molecules binding XIAP protein – biophysical, small-molecule microarray, fluorescence 635 nm, primary screen (AID 1181).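 Note: score merges 667 nm emission and signal to noise over triplicate slides.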 The settings on record: higher = more signal.
Sequence of E3 ubiquitin-protein ligase XIAP (Homo sapiens) (P98170 whole entry, looked up): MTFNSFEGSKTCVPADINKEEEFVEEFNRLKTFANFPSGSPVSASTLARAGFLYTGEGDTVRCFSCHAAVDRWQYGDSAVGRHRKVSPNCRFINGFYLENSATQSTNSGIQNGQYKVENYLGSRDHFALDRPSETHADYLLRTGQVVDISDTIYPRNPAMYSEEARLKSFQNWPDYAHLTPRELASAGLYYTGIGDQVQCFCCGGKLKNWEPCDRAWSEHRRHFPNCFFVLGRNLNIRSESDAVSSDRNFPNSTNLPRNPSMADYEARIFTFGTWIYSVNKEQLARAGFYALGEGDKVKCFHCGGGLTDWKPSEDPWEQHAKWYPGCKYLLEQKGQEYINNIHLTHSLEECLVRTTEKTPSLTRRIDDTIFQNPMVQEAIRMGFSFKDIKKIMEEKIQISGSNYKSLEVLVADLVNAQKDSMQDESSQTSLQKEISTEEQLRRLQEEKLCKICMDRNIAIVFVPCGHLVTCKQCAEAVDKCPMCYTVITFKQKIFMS

Calls of active or inactive are those of the source. Unless noted, the rule behind the calls is not given here.

As for `CO[C@H]1COC(=O)CC=C[C@H](C)[C@H](OC)COC(=O)[C@@H](C)NC(=O)CC=C[C@@H]1C`, the z-score was 0.664 in [1]; -1.17 (inactive) in test [2]; 0.623 (inactive) in [3]; -0.467 (inactive) in [5]; -1.22 (inactive) in test [6]; 0.124 (inactive) in test [7]. Besides, the z-score in test [8] was -0.0133 (inactive); in [9], 0.379. Further, the composite z-score is -0.498 (inactive) in test [4] and 0.0399 in test [10].

Regarding `CC(=O)OC[C@H]1O[C@H](CC=NO[C@@H](C)c2cn([C@H](CO)Cc3ccccc3)nn2)C=C[C@@H]1OC(C)=O`, the z-score is -0.462 in [1]; -0.305 (inactive) in test [2]; 0.0157 (inactive) in test [3]; -0.88 (inactive) in test [5]; -0.793 (inactive) in test [6]; -0.645 (inactive) in [7]. Also, the z-score in test [8] is -1.36 (inactive); in [9] it was 0.205. For the same molecule, the values for the composite z-score in test [4] and in test [10] were -2.87 (inactive) and -0.434, respectively.

Take `CC(=O)OC[C@H]1O[C@@H](ON=C(C)CCC(=O)OC[C@H]2O[C@H](C#Cc3ccccc3)C=C[C@@H]2Oc2ccc(C)cc2)[C@H](OC(C)=O)[C@@H](OC(C)=O)[C@@H]1OC(C)=O`: the z-score in [1] is 0.0214; in test [2] it was -0.053 (inactive); in test [3], 0.364 (inactive); in test [5] it was -0.102 (inactive); in [6] it was 0.0837 (inactive); in test [7], 0.297 (inactive). Besides, the z-score in [8] is -0.905 (inactive); in [9], 0.135. For the same molecule, the composite z-score was -0.47 (inactive) in test [4] and -0.269 in test [10].

Take `C[C@@H]1CC[C@H]2C(=O)OC(CN3C(=O)c4ccccc4C3=O)CN2[C@H]1c1ccc(Br)cc1` (stereo not given in full): the z-score in test [1] is 0.462; in test [2], -0.501 (inactive); in test [3], 0.668 (inactive); in [5] it was -0.27 (inactive); in [6], 0.183 (inactive); in [7], 0.786 (inactive). Further, the z-score in [8] was 0.467 (inactive); in test [9], 0.685. In addition, the composite z-score in test [4] was 0.639 (inactive); in test [10], -0.0438.

For `Cc1cc2c(nc1C)CCCCN2CC(O)CN1CCCc2nc(-c3ccc(Br)cc3)ccc21` (stereo not given), the z-score in test [1] was -0.225; in test [2], -0.849 (inactive); in [3], -1.51 (inactive); in test [5], 0.38 (inactive); in test [6] it was 0.919 (inactive); in test [7] it was 0.608 (inactive). Besides, the z-score in test [8] was 0.348 (inactive); in test [9] it was -1.48. The composite z-score is 0.667 (inactive) in test [4] and 0.131 in [10].

For the molecule `COC(=O)CC=C[C@@H](C)[C@@H](C=NOC(C)CN1CCCc2nc(C)c(C)cc21)NS(=O)(=O)c1ccc(C)cc1` (stereo not given in full), the z-score in [1] is -0.566; in [2] it was 0.21 (inactive); in [3], -0.47 (inactive); in test [5], 0.253 (inactive); in [6] it was 0.253 (inactive); in test [7] it was 0.157 (inactive). In addition, the z-score is -0.0007 (inactive) in [8] and -1.32 in test [9]. In addition, the values for the composite z-score in test [4] and in test [10] were 0.899 (inactive) and 0.222, respectively.

As to `COc1cccc([C@H]2Oc3ccc(OC)cc3C(=NOCC[C@@H]3C=C[C@H](OC(C)=O)[C@@H](COC(C)=O)O3)[C@@H]2O)c1`, the z-score in [1] is -0.76; in test [2], 0.813 (inactive); in test [3] it was -0.698 (inactive); in [5] it was 0.0767 (inactive); in test [6], 0.614 (inactive); in [7], 0.688 (inactive). The z-score in test [8] is -0.53 (inactive); in test [9], -0.583. The results for the composite z-score in test [4] and in [10] were 0.472 (inactive) and 0.0123, respectively.

`CO[C@@H]1COC(=O)[C@@H]2CCCN2C(=O)[C@@H](C)COC(=O)CCC[C@H]1C`: the z-score in [1] is -0.668; in test [2], -0.482 (inactive); in test [3] it was -0.27 (inactive); in test [5], -0.197 (inactive); in test [6] it was -2.66 (inactive); in [7], -0.0549 (inactive). Also, the z-score was -0.0609 (inactive) in test [8] and -0.304 in test [9]. Moreover, the composite z-score is -1.47 (inactive) in test [4] and 0.134 in test [10].

For `CC(CCN1CCCc2nc(C)c(C)cc21)=NOC[C@@H](O)COCc1ccco1`, the z-score in test [1] was 0.365; in [2], 0.657 (inactive); in test [3] it was 0.107 (inactive); in [5], 1.24 (inactive); in test [6], -0.349 (inactive); in [7] it was 0.557 (inactive). The values for the z-score in [8] and in test [9] were 0.948 (inactive) and 0.592, respectively. The composite z-score in test [4] is -0.697 (inactive); in test [10], 2.53.

For `CCOC(=O)NN=C1C[C@@H](O)[C@@H](O)[C@@H]2[C@@H]3C(=O)N(CC)C(=O)[C@@H]3CC[C@H]12`, the z-score in [1] was -0.635; in test [2], 0.467 (inactive); in test [3], -2.97 (inactive); in test [5], 0.0578 (inactive); in test [6], 0.355 (inactive); in test [7], 0.334 (inactive). Moreover, the z-score is 0.388 (inactive) in test [8] and -1.04 in test [9]. The composite z-score in test [4] is 0.463 (inactive); in [10], 0.0119.
